According to PubChem BioAssay AID1159580 (chemical genetic matrix, 2015):
Out of some 5,500 compounds screened, about 2,000 (36%) were called active. Not shown: some 18% with an inconclusive outcome. No stated cut-off is given here; in the data, active means normalized growth mostly below about 0.91 (no sharp cut-off); inconclusive means no clear call, values can overlap the other calls; inactive means mostly above about 0.92. Some of the results follow.

Assay: chemical genetic growth profiling, strain panel (AID 1159580);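 further: tested at 20 µM; growth read once vehicle control cultures reached saturation at 30 °C; 1 = growth at the plate median or of vehicle wells; lower values mean less growth of the strain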
Details: growth OD

Measured: normalized growth

CC(=O)/C=C\[C@@H]1[C@@]2(C)CCCC(C)(C)C2CC[C@@]1(C)O (some centres not stated)
active: S. cerevisiae deletion strains, locus YLR418C, strain cdc73, active compounds read low 0.838
inactive: S. cerevisiae deletion strains, locus YJR075W, strain HOC1, active compounds read low 0.982 | S. cerevisiae deletion strains, locus YKL009W, strain mrt4, active compounds read low 0.97 | S. cerevisiae deletion strains, locus YKL068W, active compounds read low 0.984 | S. cerevisiae deletion strains, locus YKL085W, strain MDH1 (second series), active compounds read low 0.977 | S. cerevisiae deletion strains, locus YKL085W, strain MDH1, active compounds read low 0.977 | S. cerevisiae deletion strains, locus YKL160W, strain elf1, active compounds read low 0.963 | S. cerevisiae deletion strains, locus YKL190W, strain CNB1, active compounds read low 0.964 | S. cerevisiae deletion strains, locus YKR001C, strain vps1, active compounds read low 0.975 | S. cerevisiae deletion strains, locus YKR026C, strain gcn3, active compounds read low 0.979 | S. cerevisiae deletion strains, locus YKR091W, strain srl3, active compounds read low 0.975 | S. cerevisiae deletion strains, locus YLL001W, strain dnm1, active compounds read low 1.01 | S. cerevisiae deletion strains, locus YLL026W, active compounds read low 0.991 | S. cerevisiae deletion strains, locus YLL041C, strain sdh2, active compounds read low 0.968 | S. cerevisiae deletion strains, locus YLR027C, strain aat2, active compounds read low 0.982 | S. cerevisiae deletion strains, locus YLR039C, strain RIC1, active compounds read low 0.846 | S. cerevisiae deletion strains, locus YLR058C, strain SHM2, active compounds read low 0.958 | S. cerevisiae deletion strains, locus YLR102C, strain apc9, active compounds read low 0.973 | S. cerevisiae deletion strains, locus YLR113W, strain HOG1, active compounds read low 0.951 | S. cerevisiae deletion strains, locus YLR221C, strain rsa3, active compounds read low 1.01 | S. cerevisiae deletion strains, locus YLR258W, strain gsy2, active compounds read low 0.981 | S. cerevisiae deletion strains, locus YLR262C, strain YPT6 (second series), active compounds read low 0.939 | S. cerevisiae deletion strains, locus YLR262C, strain YPT6, active compounds read low 0.843 | S. cerevisiae deletion strains, locus YLR268W, strain sec22, active compounds read low 0.923 | S. cerevisiae deletion strains, locus YLR320W, strain mms22, active compounds read low 1.01 | S. cerevisiae deletion strains, locus YLR330W, strain CHS5, active compounds read low 0.974 | S. cerevisiae deletion strains, locus YLR342W, strain FKS1 (second series), active compounds read low 0.957 | S. cerevisiae deletion strains, locus YLR342W, strain FKS1, active compounds read low 0.968 | S. cerevisiae deletion strains, locus YLR357W, strain rsc2, active compounds read low 0.998 | S. cerevisiae deletion strains, locus YLR370C, strain arc18, active compounds read low 0.964 | S. cerevisiae deletion strains, locus YLR371W, strain rom2, active compounds read low 1 | S. cerevisiae deletion strains, locus YLR384C, strain iki3, active compounds read low 0.973 | S. cerevisiae deletion strains, locus YML016C, strain PPZ1, active compounds read low 0.964 | S. cerevisiae deletion strains, locus YML032C, strain rad52, active compounds read low 1.02 | S. cerevisiae deletion strains, locus YML120C, strain ndi1, active compounds read low 0.971 | S. cerevisiae deletion strains, locus YML124C, strain tub3, active compounds read low 0.979 | S. cerevisiae deletion strains, locus YMR058W, strain fet3, active compounds read low 0.968 | S. cerevisiae deletion strains, locus YMR078C, strain ctf18, active compounds read low 0.975 | S. cerevisiae deletion strains, locus YMR125W, strain sto1, active compounds read low 0.958 | S. cerevisiae deletion strains, locus YMR129W, active compounds read low 0.96 | S. cerevisiae deletion strains, locus YMR205C, strain PFK2, active compounds read low 0.926 | S. cerevisiae deletion strains, locus YMR223W, strain ubp8, active compounds read low 1.01 | S. cerevisiae deletion strains, locus YMR231W, strain pep5, active compounds read low 0.972 | S. cerevisiae deletion strains, locus YMR263W, strain SAP30, active compounds read low 0.947 | S. cerevisiae deletion strains, locus YMR307W, strain GAS1, active compounds read low 1.08 | S. cerevisiae deletion strains, locus YNL067W, strain RPL9B, active compounds read low 0.957 | S. cerevisiae deletion strains, locus YNL071W, strain lat1, active compounds read low 0.961 | S. cerevisiae deletion strains, locus YNL128W, strain TEP1, active compounds read low 0.927 | S. cerevisiae deletion strains, locus YNL153C, strain GIM3, active compounds read low 0.951 | S. cerevisiae deletion strains, locus YNL183C, strain NPR1, active compounds read low 0.947 | S. cerevisiae deletion strains, locus YNL209W, strain ssb2, active compounds read low 0.986 | S. cerevisiae deletion strains, locus YNL233W, strain BNI4, active compounds read low 0.942 | S. cerevisiae deletion strains, locus YNL248C, strain rpa49, active compounds read low 0.952 | S. cerevisiae deletion strains, locus YNL250W, strain rad50, active compounds read low 0.99 | S. cerevisiae deletion strains, locus YNL271C, strain bni1, active compounds read low 0.991 | S. cerevisiae deletion strains, locus YNL298W, strain CLA4, active compounds read low 0.984 | S. cerevisiae deletion strains, locus YNL307C, strain MCK1, active compounds read low 0.948 | S. cerevisiae deletion strains, locus YNL322C, strain KRE1 (second series), active compounds read low 0.989 | S. cerevisiae deletion strains, locus YNL322C, strain KRE1, active compounds read low 0.965 | S. cerevisiae deletion strains, locus YNR049C, strain mso1, active compounds read low 0.98 | S. cerevisiae deletion strains, locus YNR052C, strain pop2, active compounds read low 0.98 | S. cerevisiae deletion strains, locus YOL006C, strain TOP1, active compounds read low 0.867 | S. cerevisiae deletion strains, locus YOL012C, strain htz1 0.968 | S. cerevisiae deletion strains, locus YOL147C, strain pex11, active compounds read low 0.987 | S. cerevisiae deletion strains, locus YOR001W, strain rrp6, active compounds read low 0.95 | S. cerevisiae deletion strains, locus YOR061W, strain CKA2, active compounds read low 0.944 | S. cerevisiae deletion strains, locus YOR069W, strain VPS5, active compounds read low 0.977 | S. cerevisiae deletion strains, locus YOR070C, strain gyp1, active compounds read low 0.968 | S. cerevisiae deletion strains, locus YOR080W, strain dia2, active compounds read low 0.978 | S. cerevisiae deletion strains, locus YOR083W, strain WHI5, active compounds read low 1.03 | S. cerevisiae deletion strains, locus YOR106W, strain vam3, active compounds read low 0.982 | S. cerevisiae deletion strains, locus YOR136W, strain idh2, active compounds read low 0.996 | S. cerevisiae deletion strains, locus YOR144C, strain elg1, active compounds read low 0.97 | S. cerevisiae deletion strains, locus YOR184W, strain ser1, active compounds read low 0.993 | S. cerevisiae deletion strains, locus YOR231W, strain MKK1, active compounds read low 0.964 | S. cerevisiae deletion strains, locus YOR265W, strain rbl2, active compounds read low 0.979 | S. cerevisiae deletion strains, locus YOR270C, strain vph1, active compounds read low 0.909 | S. cerevisiae deletion strains, locus YOR290C, strain snf2, active compounds read low 0.974 | S. cerevisiae deletion strains, locus YOR316C, strain cot1, active compounds read low 0.977 | S. cerevisiae deletion strains, locus YPL051W, strain arl3, active compounds read low 0.986 | S. cerevisiae deletion strains, locus YPL055C, strain LGE1, active compounds read low 0.866 | S. cerevisiae deletion strains, locus YPL078C, strain atp4, active compounds read low 0.97 | S. cerevisiae deletion strains, locus YPL106C, strain sse1, active compounds read low 1.02 | S. cerevisiae deletion strains, locus YPL240C, strain hsp82, active compounds read low 0.98 | S. cerevisiae deletion strains, locus YPL241C, strain CIN2, active compounds read low 0.968 | S. cerevisiae deletion strains, locus YPL256C, strain CLN2, active compounds read low 0.979 | S. cerevisiae deletion strains, locus YPR119W, strain clb2, active compounds read low 0.985 | S. cerevisiae deletion strains, locus YPR141C, strain kar3, active compounds read low 0.975 | S. cerevisiae deletion strains, locus YPR163C, strain tif3, active compounds read low 0.973 | S. cerevisiae deletion strains, locus YPR167C, strain met16, active compounds read low 0.971 | S. cerevisiae deletion strains, strain wtn01, active compounds read low 0.94 | S. cerevisiae strains, strain wild type, active compounds read low 0.967
